# From PubChem BioAssay
# “And” between values parts separate entries of the source, which are not always exact repeats. Identical values can stand only once. For some assays here: Results with a measured potency or affinity are listed apart. The source made the active and inactive calls.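 How the source made its calls, unless noted: active means compounds whose cell count with miR-34 switched on is under 0.7 times the count with it off; inactive means the rest.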
# Experiments:
# [1] = blockers of polyQ-driven CASP3 activation – cell-based (AID 1583); conditions: polyglutamine-induced caspase-3 activation, cell assay; stronger effect = higher value;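 tested at 10 µM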
# [2] = yeast 75Q aggregation reduction – 75Q-TubU reporter (AID 1593); conditions: Yeast 75Q polyglutamine aggregation reporter
# [3] = restoration of touch response, mutant HTT neurons – whole organism, C. elegans mechanosensory neurons, N-terminal huntingtin (AID 1599); conditions: C. elegans polyQ-huntingtin mechanosensory neurons, stronger effect = higher value
# [4] = blockers of cytochrome c efflux from mitochondria – biochemical, purified mitochondria (AID 1603); conditions: stronger effect = lower value;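 further: mouse liver mitochondria challenged with calcium chloride; signal normalized to the plate average as 100%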
# [5] = polyglutamine aggregate formation blockers (AID 1604); conditions: polyglutamine-induced protein aggregation inhibition assay; stronger effect = higher value; tested at 2.5 µM
# [6] = glutamate transport activators, MN-1 cells, MN-1 cell line (AID 1612); conditions: MN-1 motor neuron cells, stronger effect = higher value;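 further: tested at 1 µM final; 0% = mean of DMSO vehicle wells on each plate; positive means more glutamate uptake than control and negative means less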
# [7] = GFP-Q80 aggregate reduction, neuronal-like cells, cell-based, NGF-treated PC12, GFPQ80 (AID 1614); conditions: PC12 NGF-treated GFP-polyQ80 inclusion reduction;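 further: lower means fewer inclusions and 0 means no inclusions at all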
# [8] = 75Q-TubH aggregate inhibition, S. cerevisiae, yeast (AID 1616); conditions: S. cerevisiae 75Q-TubH polyglutamine aggregation suppression; stronger effect = higher value
# [9] = target: 6-phosphogluconate dehydrogenase, decarboxylating (Homo sapiens) (UniProt P52209); assay: inhibition of human phosphogluconate dehydrogenase – biochemical, recombinant enzyme, NADPH absorbance, primary screen (AID 1159550;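 active means at least 20% inhibition of 6-phosphogluconate dehydrogenase activity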); conditions: recombinant 6PGD, NADPH absorbance 341 nm; at 10 µM; stronger effect = higher value
# [10] = EMT-state selective cytotoxicity in co-culture – imaging, PC-3E GFP, TEM4-18 mCherry, primary screen (AID 1345086;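 active means compounds killing one labelled cell type while sparing the other, by normalised counts and ratio limits, not self-fluorescent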;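 on all read-outs here: cells exposed to compound for 72 h before imaging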;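 on red/green cell ratio (normalised): normalised mesenchymal count divided by normalised epithelial count so high means epithelial killing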); conditions: PC-3E GFP / TEM4-18 mCherry co-culture, imaging cell counts, at 1 µM; for red/green cell ratio (normalised): actives lie on both sides, counts scaled to control wells, 1 = unselective
# [11] = target: Mitogen-activated protein kinase 7 (Homo sapiens) (UniProt Q13164); assay: Gal4-ERK5 driven luciferase induction – cell-based, HTS, primary screen (AID 1508626;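 active means luciferase signal above three times the same-plate solvent-only control wells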;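 further: luciferase driven by Gal4-ERK5 fusion binding five Gal4 sites before minimal TATA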); conditions: HeLa Gal4-ERK5 transactivation, 18 h, at 5 µM, stronger effect = higher value
# [12] = compounds altering circadian rhythm period length – cell-based, LOPAC library, luminescence reporter (AID 2774; call rule not given here;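 further: values are relative to mean of DMSO wells on each plate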); conditions: circadian reporter cells, at 7 µM, actives lie on both sides
# [13] = viability loss with induced miR-34 in A549 – imaging, A549 dox-inducible miR-34, nuclei and caspase counts, primary screen (AID 1347080); conditions: A549 miR-34 inducible, Hoechst nuclei count, 48 h
# [14] = blockers of cellular phospholipid synthesis – cell-based, LOPAC library, screen 4, primary screen (AID 1347384; call rule not given here); conditions: animal cells, phospholipid biosynthesis inhibition screen; at 10 µM
# [15] = MELAS cybrid and Rieske KO viability enhancers – cell-based, MELAS cybrids, Rieske KO mouse fibroblasts, CellTiter-Glo, primary screen (AID 1508586;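 active means mean z-score across replicates of 1.96 or higher in either the MELAS or the Rieske mutant cell line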;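 further: z relative to plate mean and SD of compound and empty wells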); conditions: low glucose
# [16] = galactose survival enhancers in mitochondrial complex I cybrids – cell-based, galactose medium, ATP luminescence, primary screen (AID 1645843;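 active means z-score of at least 1.8 in each of two replicates, scored against plate mean and spread of sample wells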;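 further: positive z means more ATP and so rescue of galactose-driven cybrid death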); conditions: complex I mutant cybrid cells, 72 h, stronger effect = higher value
# [17] = compounds altering viability of human ES cells (AID 493140; call rule not given here;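 further: cells exposed to compounds for four days before counting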); conditions: human embryonic stem cell survival screen; stronger effect = higher value
# [18] = P. berghei load reduction in hepatocytes – cell-based, HepG2, luciferase luminescence, HepG2 viability, primary screen (AID 624349; in the data active means parasite load remaining mostly below about 12%, no sharp cut-off; inactive means mostly above about 10%;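 further: 100% = mean of DMSO negative control wells on the same plate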); conditions: P. berghei liver stage in HepG2, luciferase luminescence, concentration not given here; parasite load remaining: stronger effect = lower value; viability: measured here: HepG2 viability without parasites
# [19] = target: NAD(+) hydrolase SARM1 (Homo sapiens) (UniProt Q6SZW1); assay: blocking NAD cleavage by SARM1 SAM-TIR – cell lysate, NAD-Glo luminescence (AID 1508614;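 active means compound whose remaining NAD level is above about 45 nM, limit read from the data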); conditions: SAM-TIR HEK293T lysate NADase, at 1 µM, stronger effect = higher value
# [20] = measured here: epithelial PC-3E GFP cell survival
# [21] = measured here: mesenchymal TEM4-18 mCherry cell survival
# [22] = stronger effect = lower value, cell number ratio, induced over uninduced
# [23] = measured here: relative caspase fold change +Dox/-Dox
# [24] = measured here: total cells with miR-34 induction, stronger effect = lower value
# [25] = measured here: total cells without miR-34 induction
# [26] = MELAS cybrid survival, CellTiter-Glo 48 h, stronger effect = higher value
# [27] = Rieske KO mouse fibroblast survival, CellTiter-Glo 72 h
# Sequence of Mitogen-activated protein kinase 7 (Homo sapiens) (Q13164 whole entry, looked up, the tested form may be a part): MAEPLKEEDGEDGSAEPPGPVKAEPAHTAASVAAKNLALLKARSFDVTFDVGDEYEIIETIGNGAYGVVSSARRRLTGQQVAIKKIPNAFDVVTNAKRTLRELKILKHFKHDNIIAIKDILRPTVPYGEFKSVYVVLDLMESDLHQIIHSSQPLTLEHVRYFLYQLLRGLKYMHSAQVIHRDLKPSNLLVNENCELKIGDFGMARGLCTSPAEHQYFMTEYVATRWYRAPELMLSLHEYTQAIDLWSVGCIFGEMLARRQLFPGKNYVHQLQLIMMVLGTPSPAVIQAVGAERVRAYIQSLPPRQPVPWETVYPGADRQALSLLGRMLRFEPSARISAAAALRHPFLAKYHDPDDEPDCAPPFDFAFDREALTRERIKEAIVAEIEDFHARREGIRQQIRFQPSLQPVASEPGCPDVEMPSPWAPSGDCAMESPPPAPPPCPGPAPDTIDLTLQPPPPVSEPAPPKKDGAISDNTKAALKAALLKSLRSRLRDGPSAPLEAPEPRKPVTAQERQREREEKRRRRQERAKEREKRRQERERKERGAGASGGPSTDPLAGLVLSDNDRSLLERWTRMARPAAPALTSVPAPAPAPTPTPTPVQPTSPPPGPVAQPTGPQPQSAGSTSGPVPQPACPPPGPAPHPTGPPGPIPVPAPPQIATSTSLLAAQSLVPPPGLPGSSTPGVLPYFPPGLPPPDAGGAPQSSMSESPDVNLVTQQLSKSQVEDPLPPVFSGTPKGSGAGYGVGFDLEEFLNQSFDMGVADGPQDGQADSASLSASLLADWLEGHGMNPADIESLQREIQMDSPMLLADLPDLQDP
# Sequence of 6-phosphogluconate dehydrogenase, decarboxylating (Homo sapiens) (P52209 whole entry, looked up): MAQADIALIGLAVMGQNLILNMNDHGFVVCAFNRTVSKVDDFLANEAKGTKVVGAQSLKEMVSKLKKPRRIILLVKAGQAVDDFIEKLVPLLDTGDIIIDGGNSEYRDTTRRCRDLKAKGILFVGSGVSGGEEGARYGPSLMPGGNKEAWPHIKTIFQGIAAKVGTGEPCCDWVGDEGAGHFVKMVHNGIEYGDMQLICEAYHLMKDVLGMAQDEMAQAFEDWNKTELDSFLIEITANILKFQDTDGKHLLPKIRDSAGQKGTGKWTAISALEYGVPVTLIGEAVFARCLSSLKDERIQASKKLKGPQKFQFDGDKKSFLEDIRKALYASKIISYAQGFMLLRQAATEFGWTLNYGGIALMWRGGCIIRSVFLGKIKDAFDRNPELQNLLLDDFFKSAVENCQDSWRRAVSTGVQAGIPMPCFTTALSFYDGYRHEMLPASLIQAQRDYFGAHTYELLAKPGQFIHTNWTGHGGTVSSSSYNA
# Sequence of NAD(+) hydrolase SARM1 (Homo sapiens) (Q6SZW1 whole entry, looked up): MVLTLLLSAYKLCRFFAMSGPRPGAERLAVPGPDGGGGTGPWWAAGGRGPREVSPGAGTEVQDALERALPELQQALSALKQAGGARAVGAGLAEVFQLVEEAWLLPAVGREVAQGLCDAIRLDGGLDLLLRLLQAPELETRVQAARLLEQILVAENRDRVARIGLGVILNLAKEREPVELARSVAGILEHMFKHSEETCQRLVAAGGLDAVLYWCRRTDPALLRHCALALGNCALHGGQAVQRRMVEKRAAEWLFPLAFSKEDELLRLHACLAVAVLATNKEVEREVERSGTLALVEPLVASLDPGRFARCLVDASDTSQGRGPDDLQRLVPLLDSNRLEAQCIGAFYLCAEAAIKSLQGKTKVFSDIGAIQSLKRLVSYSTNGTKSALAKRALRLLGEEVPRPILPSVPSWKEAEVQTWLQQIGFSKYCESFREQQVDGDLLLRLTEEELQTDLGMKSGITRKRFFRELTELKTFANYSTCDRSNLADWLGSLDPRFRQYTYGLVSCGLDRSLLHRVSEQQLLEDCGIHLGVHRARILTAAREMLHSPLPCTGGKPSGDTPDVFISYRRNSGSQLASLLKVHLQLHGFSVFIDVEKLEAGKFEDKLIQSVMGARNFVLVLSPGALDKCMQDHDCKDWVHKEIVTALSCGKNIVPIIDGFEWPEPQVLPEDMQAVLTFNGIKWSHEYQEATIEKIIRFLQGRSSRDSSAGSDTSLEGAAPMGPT
compound,measurement,setting,value
O=C1C[C@@H](c2ccc(O)cc2)Oc2cc(O)cc(O)c21,inhibition,[1],11.6%
same,score,[2],1.28
same,rescue above control,[3],-15.8
same,cytochrome c release ratio,[4],1.08
same,inhibition of aggregation,[5],57.7%
same,glutamate uptake change,[6],9.95%
same,inclusion score,[7],2
same,aggregation suppression score,[8],1.04
same,inhibition,[9],-3.37% (inactive)
same,red/green cell ratio (normalised),[10],1.16 (inactive)
same,normalised cell number,[10]; [20],0.96
same,normalised cell number,[10]; [21],1.12
same,luciferase signal,[11],40 AU (inactive)
Cc1cc(O)c2c(c1)C(=O)c1cc(O)cc(O)c1C2=O,period change,[12],0.05 h (inactive)
same,inhibition,[9],2.17% (inactive)
same,red/green cell ratio (normalised),[10],1.05 (inactive)
same,normalised cell number,[10]; [20],1.08
same,normalised cell number,[10]; [21],1.13
same,fold change,[13]; [22],1.01 (inactive) and 0.837 (inactive)
same,fold change,[13]; [23],1.12 and 1.08
same,cell count,[13]; [24],8200 and 6790
same,cell count,[13]; [25],8110
same,outcome,[14],inactive
same,z-score,[15]; [26],-0.41 (inactive)
same,z-score,[15]; [27],0.119
same,z-score,[16],0.08 (inactive)
NC1(C(=O)O)CC1,period change,[12],-0.01 h (inactive)
same,inhibition,[9],-3.72% (inactive)
same,red/green cell ratio (normalised),[10],0.8 (inactive)
same,normalised cell number,[10]; [20],1.07
same,normalised cell number,[10]; [21],0.86
same,fold change,[13]; [22],0.945 (inactive)
same,fold change,[13]; [23],1.33
same,cell count,[13]; [24],9670
same,cell count,[13]; [25],10200
same,outcome,[14],inactive
same,luciferase signal,[11],60 AU (inactive)
same,z-score,[16],0.575 (inactive)
CC1(C)S[C@@H]2[C@H](NC(=O)Cc3ccccc3)C(=O)N2[C@H]1C(=O)O,inhibition,[1],18.9%
same,score,[2],1.32
same,rescue above control,[3],-0.92
same,cytochrome c release ratio,[4],0.98
same,inhibition of aggregation,[5],16.8%
same,glutamate uptake change,[6],6.9%
same,inclusion score,[7],2
same,aggregation suppression score,[8],1.3
same,survival,[17],5.08 (inactive)
same,parasite load remaining,[18],73.8% (inactive) and 85.4% (inactive) and 69.6% (inactive)
same,viability,[18],70.9% and 69.6% and 97.7%
same,inhibition,[9],1.35% (inactive)
same,red/green cell ratio (normalised),[10],1.11 (inactive)
same,normalised cell number,[10]; [20],0.85
same,normalised cell number,[10]; [21],0.94
same,fold change,[13]; [22],0.959 (inactive) and 0.873 (inactive)
same,fold change,[13]; [23],0.53 and 0.733
same,cell count,[13]; [24],9610 and 11500
same,cell count,[13]; [25],10000 and 13200
same,z-score,[15]; [26],-1.02 (inactive)
same,z-score,[15]; [27],-0.0384
same,remaining NAD,[19],10 nM (inactive)
same,luciferase signal,[11],108 AU (inactive)
COc1cc(S(C)=O)ccc1-c1nc2ncccc2[nH]1 (stereo not drawn),inhibition,[1],23%
same,score,[2],1.52
same,rescue above control,[3],8.66
same,cytochrome c release ratio,[4],0.94
same,inhibition of aggregation,[5],3.24%
same,glutamate uptake change,[6],3.5%
same,inclusion score,[7],2
same,aggregation suppression score,[8],1.25
same,survival,[17],5.5 (inactive)
same,parasite load remaining,[18],107% (inactive)
same,viability,[18],101%
same,inhibition,[9],14% (inactive)
same,red/green cell ratio (normalised),[10],1.07 (inactive)
same,normalised cell number,[10]; [20],0.84
same,normalised cell number,[10]; [21],0.9
same,fold change,[13]; [22],0.851 (inactive)
same,fold change,[13]; [23],1.41
same,cell count,[13]; [24],7350
same,cell count,[13]; [25],8630
same,z-score,[15]; [26],-0.22 (inactive)
same,z-score,[15]; [27],0.17
same,luciferase signal,[11],48 AU (inactive)
